Active and inactive are the calls of the source. Calls follow the shape of the dose curve; as a rule, active = well fitted cell-killing curve with a large enough effect in the repeat runs; inconclusive = weak or mixed curves, or effect the other way; inactive = flat fitted curve, though single readings scatter.
Test: qHTS assay to identify small molecule HDAC inhibitors - cell viability counter screen (AID 1259365); also: nearly all actives have a fitted effect of over 50% in size
Settings: HCT-116 viability, CellTiter-Glo ATP luminescence, 2 h; series mostly up to 92.4 µM; activity change, negative = cytotoxicity: at the top concentration
Text: U.S. Tox21 Program National Center for Advancing Translational Sciences [NCATS] NIH Chemical Genomics Center [NCGC] U.S. Environmental Protection Agency [EPA] National Institutes of Environmental Health Sciences [NIEHS] National Toxicology Program [NTP] U.S. Food and Drug Administration [FDA] Tox21 Assay Overview: Histone deacetylases (HDACs) are a group of epigenetic enzymes that regulate gene expression by histone deacetylation. HDACs are capable of introducing epigenetic modifications and such aberrations contribute to the onset and progression of several human diseases, thus making HDACs a popular therapeutic target. For identifying endogenous class I/II HDAC inhibitors a homogenous, luminogenic HDAC I/II cell based assay was used to measure the relative activity of class I and II HDACs from cells. Wild type HCT-116 cells were used to screen Tox21 compound libraries for identifying class I/II HDAC inhibitors.
Tox21 Assay Protocol Summary: HCT-116 cells were dispensed at 1,500 per well in 5uL of culture medium into white solid bottom 1536-well plates (Greiner Bio-One, Monroe, NC) using a Multidrop Combi (Thermo Scientific, Waltham, MA) dispenser. The assay plates were incubated at 37 C and 5% CO2 for an overnight, and then 23nL of compounds dissolved in DMSO and positive control were transferred using a Pintool station (Wako, San Diego, CA). The assay plates were incubated at 37C and 5% CO2 for 2hr. After compound treatment, 4uL of CellTiter-Glo reagent (Promega Corporation, Madison, WI) was added to each well of the assay plates using Flying Reagent Dispenser (FRD, Aurora Discovery, San Diego, CA) and incubated the assay plates at room temperature for 30min. The luminescence signal was quantified using a ViewLux plate reader (Perkin Elmer, Shelton, CT).
% is scaled to controls: 0 for no effect and ±100 for the full control effect; potency is read from the fitted curve at half-maximal effect.

SMILES | activity change, negative = cytotoxicity | Potency
CCC1CCCCC1 | -1.83% (inactive) | –
CC(C(O)c1ccccc1)N(C)CCOC(c1ccccc1)c1ccccc1 (stereo not given) | -6.58% [at 42.5 µM] (inactive) | –
CN1CCN(C2Cc3ccccc3Sc3ccc(Cl)cc32)CC1 (stereo not given) | -5.98% [at 42.5 µM] (inactive) | –
O=c1cccc[nH]1 | 2.23% (inactive) | –
CC(C)c1ccc(O)c(C(C)C)c1 | -19.3% (inactive) | –
O=C(O)CCCCCCC(=O)O | 3.15% (inactive) | –
OCCC(O)CO (stereo not given) | -1.64% (inactive) | –
CCCCCCCCCCCCCOP(=O)(O)O | 1.31% (inactive) | –
c1cc2c3c(c1)ccc1cccc(c13)C2 | -2.67% (inactive) | –
CC(=O)O[C@@H]1C[C@@H]2CC[C@@]1(C)C2(C)C | 1.11% (inactive) | –
CC(=O)OC1CCCCC1 | 1.46% (inactive) | –
O=C1NCN(c2ccccc2)C12CCN(CCCC(c1ccc(F)cc1)c1ccc(F)cc1)CC2 | -8.74% [at 42.5 µM] (inactive) | –
CCCN(CCc1cccs1)[C@H]1CCc2c(O)cccc2C1 | -6.75% [at 42.5 µM] (inactive) | –
NC1(c2ccc(-c3nc4ccn5c(=O)[nH]nc5c4cc3-c3ccccc3)cc2)CCC1 | 2.04% [at 42.5 µM] (inactive) | –
CO[C@H]1C=CO[C@@]2(C)Oc3c(C)c(O)c4c(O)c(cc(O)c4c3C2=O)NC(=O)/C(C)=C\C=C/[C@H](C)[C@H](O)[C@@H](C)[C@@H](O)[C@@H](C)[C@H](OC(C)=O)[C@@H]1C | 1.9% (inactive) | –
c1ccc(Nc2cccc3ccccc23)cc1 | – | inactive
COc1ccccc1C=O | -4.14% (inactive) | –
CO[Si](CCCNCCNCCN)(OC)OC | -2.06% (inactive) | –
COc1cc(C(=O)NS(=O)(=O)c2ccccc2C)ccc1Cc1cn(C)c2ccc(NC(=O)OC3CCCC3)cc12 | -1.56% [at 42.5 µM] (inactive) | –
CCOC(=O)C1=C(C)NC(C)=C(C(=O)OCC)C1c1ccccc1/C=C/C(=O)OC(C)(C)C | -16.2% [at 42.5 µM] (inactive) | –

SMILES | activity change, negative = cytotoxicity | Potency
OCCN1CN(CCO)CN(CCO)C1 | -0.221% (inactive) | –
CN(C)c1ccc(N=Nc2ccccc2C(=O)O)cc1 | -13.3% (inactive) | –
CCCSS/C(CCO)=C(\C)N(C=O)Cc1cnc(C)nc1N | 5.35% [at 42.5 µM] (inactive) | –
CCCCOc1ccc(C(=O)CCN2CCCCC2)cc1 | 3.1% [at 42.5 µM] (inactive) | –
OCCCCl | -0.731% (inactive) | –
O=Cc1ccc(F)cc1 | 9.44% (inactive) | –
CC1=CCC(=O)O1 | 0.656% (inactive) | –
CCCOc1sc(C(=O)N2CCC(c3cc(CN)ccc3F)CC2)c(C)c1Br | – | 62.8 µM (active)
CCCCCCCCCCOCC(O)CN (stereo not given) | -2.62% [at 42.5 µM] (inactive) | –
CC(=O)Nc1ccc(O)cc1 | – | inactive
CCCCCCCCCCCCCC[n+]1ccccc1 | -9.27% (inactive) | –
CC(C)=CCCC(C)O (stereo not given) | -1.27% (inactive) | –
CC=O | 5.01% (inactive) | –
CC[N+](CC)(CC)Cc1ccccc1 | 2.86% (inactive) | –
C[C@H]1O[C@@H](O[C@H]2[C@@H](O)C[C@H](O[C@H]3[C@@H](O)C[C@H](O[C@H]4CC[C@@]5(C)[C@H](CC[C@@H]6[C@@H]5C[C@@H](O)[C@]5(C)[C@@H](C7=CC(=O)OC7)CC[C@]65O)C4)O[C@@H]3C)O[C@@H]2C)C[C@H](O)[C@@H]1O | – | inactive
CCO[Si](CCCSSSSCCC[Si](OCC)(OCC)OCC)(OCC)OCC | -0.0173% (inactive) | –
CNC(=O)c1cc(Oc2ccc(NC(=O)Nc3ccc(Cl)c(C(F)(F)F)c3)cc2)ccn1 | 4.06% [at 42.5 µM] (inactive) | –
C=C/C=C/C=C/CCCCC | -0.499% [at 19 µM] (inactive) | –
O=S(=O)(O)c1cc(S(=O)(=O)O)c2ccc3c(S(=O)(=O)O)cc(S(=O)(=O)O)c4ccc1c2c43 | 1.04% [at 19 µM] (inactive) | –
COc1ccc(-n2nc(CCC(=O)N(C)O)cc2-c2ccc(Cl)cc2)cc1 | 6.11% [at 42.5 µM] (inactive) | –

— PubChem BioAssay (Tox21)
